HP1b binding inh = blocks HP1-beta chromodomain binding to methylated histone tails. P83916. Potency, µM (top dose mostly 114 µM), for inactives: top-dose activity change, negative = inhibition, usual class: inhibitors. AlphaScreen HP1-beta / biotin-H3K9me3 peptide binding. hit rate 0.56% among 390,000; note: nearly all actives have a fitted effect of over 70% in size
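AlphaScreen: HP1-beta (50 nM) preformed 30 min with biotin-H3(1-18)K9me3 peptide (50 nM) in PBS pH 7.4, 0.01% Tween-20. Compound added for 30 min at RT, then streptavidin donor/nickel chelate acceptor beads (10 ug/mL) for 30 min.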
G9a inh = G9a (human) methyltransferase inhibition. Q96KQ7. G9a H3K9 monomethylation, AlphaScreen, 2 h. Potency, µM (top dose mostly 102 µM), for the others: at the top dose activity, negative = inhibition, actives largely listed as inhibitors. hit rate 8.8% among 350,000; note: % is set by controls: 0 for no effect and ±100 for the full control effect; nearly all actives have a fitted effect of over 75% in size
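G9a (20 nM) preincubated 15 min RT with compounds, then 500 nM biotinylated H3K9 peptide and 20 uM SAM added; 2 h RT reaction. Monomethyl-H3K9 product detected by AlphaScreen with anti-H3K9me1 antibody, streptavidin donor and anti-rabbit IgG acceptor beads.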
BAZ2B inh = BAZ2B (human) inhibition. AlphaScreen BAZ2B-H3K14Ac peptide displacement. Potency, µM (doses to about 114 µM), for inactives: at the highest dose activity change, negative = inhibition, hits mostly inhibitors. hit rate 4.4% among 360,000. AID 504333; note: % is set by controls: 0 for no effect and ±100 for the full control effect; nearly all actives have a fitted effect of over 60% in size
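Complex of BAZ2B and biotin-H3K14Ac (50 nM apiece) forms over 30 min at RT, then faces library compounds up to 110 uM for another 30 min; AlphaScreen beads added, 20 min dark incubation, luminescence read.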
Sfp inh = inhibitors of Bacillus subtilis Sfp phosphopantetheinyl transferase. hit rate 3.5% among 310,000. Potency, µM, inactives show largest response in the series, negative = inhibition, hits mostly inhibitors. Biochemical Sfp PPTase activity, qHTS;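 note: the enzyme is Sfp with the accession as filed and its product quenches rhodamine fluorescence; 0% = enzyme reaction without inhibitor and -100% = no enzyme wells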
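Reaction rates are the 30-min fluorescence difference (ex 525, em 598 nm) in wells containing 15 nM Sfp, 5 uM rhodamine-CoA and 12.5 uM BHQ-2-YbbR at pH 7.6 with 10 mM MgCl2.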
ALOX12 inh = ALOX12 (human) lipoxygenase inhibition | P18054 | purified 12hLO, xylenol orange hydroperoxide absorbance | Potency, µM (titrated, usually from 108 µM), for inactives: at the top dose activity change, negative = inhibition, usual class: inhibitors | hit rate 1.1% among 580,000; note: % is set by controls: 0 for no effect and ±100 for the full control effect
Target sequence (P18054 whole entry, looked up): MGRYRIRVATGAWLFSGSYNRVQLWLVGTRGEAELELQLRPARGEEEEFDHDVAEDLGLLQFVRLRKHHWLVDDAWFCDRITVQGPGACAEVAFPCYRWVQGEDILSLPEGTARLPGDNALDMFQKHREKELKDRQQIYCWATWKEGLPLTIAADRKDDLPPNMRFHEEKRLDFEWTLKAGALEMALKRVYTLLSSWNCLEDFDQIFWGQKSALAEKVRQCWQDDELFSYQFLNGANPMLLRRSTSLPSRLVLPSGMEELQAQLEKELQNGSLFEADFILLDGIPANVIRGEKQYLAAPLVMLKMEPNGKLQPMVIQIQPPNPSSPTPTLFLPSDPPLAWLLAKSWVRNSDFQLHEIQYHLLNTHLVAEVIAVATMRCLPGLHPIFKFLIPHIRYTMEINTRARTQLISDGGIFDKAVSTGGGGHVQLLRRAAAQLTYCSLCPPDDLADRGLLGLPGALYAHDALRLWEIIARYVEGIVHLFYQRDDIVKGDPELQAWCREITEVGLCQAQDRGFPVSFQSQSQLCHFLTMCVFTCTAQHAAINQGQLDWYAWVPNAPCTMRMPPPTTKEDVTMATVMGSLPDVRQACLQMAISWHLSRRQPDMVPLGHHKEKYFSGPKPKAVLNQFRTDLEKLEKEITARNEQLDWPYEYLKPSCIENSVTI
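Purified human 12hLO at 150 nM in 25 mM Hepes, 0.01% Triton X-100, pH 7.0, preincubated 15 min at room temperature with compound. Reaction started with 40 uM arachidonic acid, 30 min at room temperature. Hydroperoxide measured by Fe-xylenol orange, 573/405 nm absorbance ratio.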
JMJD2A Tudor inh = JMJD2A Tudor domain (human) inhibition. Potency, µM (highest dose often 114 µM), for the others: at the top dose activity change, negative = inhibition, most hits filed as inhibitors. AlphaScreen JMJD2A-Tudor / H3K4me3 peptide binding. O75164. hit rate 4.4% among 390,000; note: % is set by controls: 0 for no effect and ±100 for the full control effect; nearly all actives have a fitted effect of over 50% in size
* hit, by the source's call; [ ] = remark or other dose. Sampled rows, rich in hits. Any-hit rate of the full collection: about 8.7%. Calls come from the whole dose curve; as a rule, active = well fitted curve in the direction sought with a large enough effect; inconclusive = small, poorly fitted or top-dose-only effect, or another doubt; inactive = no such curve, though single readings can be large; an effect the other way counts as inactive or inconclusive. Potency is the fitted concentration of half-maximal effect.

For O=C(O)c1ccc(N2C(=O)c3cccc4c(C(=O)O)ccc(c34)C2=O)cc1 the results were HP1b binding inh 79.4µM*, G9a inh 12.6µM*, BAZ2B inh 50.1µM*, Sfp inh -7.8%, ALOX12 inh -29.1% and JMJD2A Tudor inh 44.7µM*.
COc1ccc(NC(=O)CC(NCCc2ccccc2)C(=O)O)c(OC)c1 (centres undefined) was read as HP1b binding inh -4.6%, G9a inh 28.2µM*, BAZ2B inh -29.8%, Sfp inh -16.7%, ALOX12 inh -3.8% and JMJD2A Tudor inh 4.47µM*.
For COCCNC(=O)Cn1nc2c(cc1=O)CCCCC2 the results were ALOX12 inh 70.4%.
Screening CCc1cc(C(=O)Nc2cc(S(=O)(=O)N3CCOCC3)ccc2N2CCN(CC)CC2)sc1C returned HP1b binding inh 4.1%, ALOX12 inh 6.2% and JMJD2A Tudor inh -22.3%.
`Nc1ccc(N2CCOCC2)c2nonc12` gave HP1b binding inh -2.1%, BAZ2B inh inconclusive, Sfp inh inconclusive, ALOX12 inh 39.8µM* and JMJD2A Tudor inh -32.6%.
Screening O=C(COc1ccc(F)cc1)Nc1ccc(-c2nnc3n2CCCC3)cc1 returned ALOX12 inh 31.6µM*.
For O=C(COc1ccccc1)Nc1cccc(-c2nc3ccccc3o2)c1 the results were ALOX12 inh 0.5%.
O=C(c1nccc2ccccc12)N1CCN(C(=O)N2CC3CC(C2)[C@H]2CCCC(=O)N2C3)CC1 (some centres undefined) was read as ALOX12 inh 32.6%.
CCCCCCNC(=O)c1cc(-c2ccco2)nc2ccccc12 was read as HP1b binding inh 22.4µM*, G9a inh 8.91µM*, BAZ2B inh 35.5µM*, Sfp inh inconclusive, ALOX12 inh inconclusive and JMJD2A Tudor inh 20µM*.
For Cc1[nH]c2ccccc2c1Cc1nnc(SCC(N)=O)o1 the results were HP1b binding inh 43.5%, G9a inh -8.4%[59 µM], BAZ2B inh -1.8%, Sfp inh -7.2%, ALOX12 inh 24.9% and JMJD2A Tudor inh -14.1%.
`Cc1ccn2c(Nc3ccc4c(c3)OCO4)c(-c3ccco3)nc2c1` gave HP1b binding inh inconclusive, G9a inh 4.47µM*, BAZ2B inh -36.7%, ALOX12 inh -23.4% and JMJD2A Tudor inh inconclusive.
Screening CCOC(=O)c1c(N)sc(C(O)(C(F)(F)F)C(F)(F)F)c1-c1ccc(OC)cc1OC returned HP1b binding inh 26.0%, G9a inh 79.4µM*, BAZ2B inh inconclusive, Sfp inh -5.4%, ALOX12 inh 9.4% and JMJD2A Tudor inh -23.3%.
Screening CCOCCCNC(=O)c1cc(C)nc2ccc(C)cc12 returned ALOX12 inh 11.3%.
Screening Cc1c(O)ccc(C(=O)CN2CCN(c3ccccc3F)CC2)c1O returned HP1b binding inh 42.6%, G9a inh inconclusive, BAZ2B inh inconclusive, Sfp inh 14.2% and JMJD2A Tudor inh 6.6%.
`O=C1/C(=C/c2ccco2)Oc2c1ccc(O)c2CN1CCCCC1` gave HP1b binding inh 6.8%, G9a inh inconclusive, BAZ2B inh inconclusive, Sfp inh inconclusive, ALOX12 inh inconclusive and JMJD2A Tudor inh -30.1%.
`CCc1cc2c(=O)n(CCCOC)c(SCC(=O)Nc3oc(C)c4c(C)n[nH]c(=O)c34)nc2s1` gave HP1b binding inh 29.6%, G9a inh 56.2µM*, BAZ2B inh 5.0%, ALOX12 inh inconclusive and JMJD2A Tudor inh -9.9%.
O=c1c(Cl)c(Oc2ccc(C(F)(F)F)cc2)cnn1-c1ccc(C(F)(F)F)cn1 was read as ALOX12 inh -7.1%.
CC1=CC(=O)c2c(O)ccc(O)c2C1=O was read as G9a inh -189.3%[59 µM], BAZ2B inh 3.55µM* and Sfp inh 25.1µM*.
For CN1/C(=C/C(=O)C2CCC2)Sc2ccccc21 the results were HP1b binding inh 30.9%, G9a inh inconclusive, BAZ2B inh inconclusive, Sfp inh inconclusive, ALOX12 inh -21.4% and JMJD2A Tudor inh -20.4%.
For O=C(CCCSc1nc2ccccc2[nH]1)NCc1ccc(Cl)cc1 the results were HP1b binding inh 43.3%, G9a inh 10µM*, BAZ2B inh -2.5%, Sfp inh 14.8%, ALOX12 inh inconclusive and JMJD2A Tudor inh -17.3%.
For Cn1nnnc1SCC(=O)c1cccs1 the results were HP1b binding inh 63.8%, G9a inh inconclusive, BAZ2B inh 1.3%, Sfp inh 44.7µM*, ALOX12 inh -19.2% and JMJD2A Tudor inh -3.1%.
Screening Nc1ccc(CSc2ccccc2)cc1 returned HP1b binding inh -3.8%[57 µM], ALOX12 inh -8.7% and JMJD2A Tudor inh -31.0%.
For CCc1ccc(N2CC(C(=O)N/N=C/c3cc([N+](=O)[O-])ccc3O)CC2=O)cc1 (centres undefined) the results were HP1b binding inh 13.5%, G9a inh 25.1%, BAZ2B inh 50.1µM*, Sfp inh 22.1%, ALOX12 inh inconclusive and JMJD2A Tudor inh 39.8µM*.
For Cc1cc(C)n(CCc2nc(-c3ccc(C)o3)cs2)n1 the results were HP1b binding inh inconclusive, G9a inh inconclusive, BAZ2B inh inconclusive, Sfp inh 8.91µM*, ALOX12 inh inconclusive and JMJD2A Tudor inh 79.4µM*.
For CCc1cccc(CC)c1NC(=O)CCS(=O)(=O)c1ccc(Br)cc1 the results were HP1b binding inh 36.9%, G9a inh -17.9%[59 µM], BAZ2B inh 3.4%[57.1 µM], ALOX12 inh -10.2% and JMJD2A Tudor inh -9.7%.
For Cc1cc(NC(=O)c2cccnc2)c(C)cc1I the results were ALOX12 inh 0.8%.
O=C(CSc1nnc(CNC(=O)c2ccc(F)cc2)o1)Nc1nccs1 was read as HP1b binding inh 35.0%, BAZ2B inh 79.4µM*, Sfp inh 2.5%, ALOX12 inh 2.2% and JMJD2A Tudor inh -34.6%.
For COc1ccccc1NC(=O)c1ccc(Br)o1 the results were HP1b binding inh 38.7%, G9a inh 7.2%[12.7 µM], BAZ2B inh 9.6%, Sfp inh 6.1%, ALOX12 inh 0.0%[57.4 µM] and JMJD2A Tudor inh 1.7%.

Screening results: PubChem BioAssay, National Center for Advancing Translational Sciences (NCATS)
